Calls of active or inactive are those of the source. Rule for the calls: active = hit-call score of the fitted dose curve at least 0.9, where 1 is the maximum; inactive = score below 0.9.

Experiment [1] is described as follows: ATG_GLI_CIS: Attagene CIS-FACTORIAL HepG2 Assay for human Zinc Finger Protein GLI1 (AID 2282945). The conditions noted are these: HepG2, Attagene cis-factorial reporter mRNA, GLI element; actives raise or lower the signal. Summed up: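 Bidirectional curve fits relative to DMSO, using reporter mRNA levels from RT-PCR plus capillary electrophoresis. Cells were HepG2 transiently carrying cis-regulated reporter constructs, harvested 24 h after dosing.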

For experiment [2], the target named is Bile acid receptor (Homo sapiens) (UniProt Q96RI1). Put plainly: ATG_IR1_CIS: Attagene CIS-FACTORIAL HepG2 Assay for human Nuclear Receptor Subfamily 1 Group H Member 4 (NR1H4), IR1 submotif (AID 2282946). The conditions noted are these: IR1 reporter transcription, actives raise or lower the signal. In outline: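 HepG2 cells transiently transfected with multiplexed cis-element reporter units read endogenous transcription factor activity. After 24 h compound exposure, reporter mRNA was quantified by RT-PCR, fluorescent labelling, HpaI digestion and capillary electrophoresis; bidirectional fitting versus DMSO baseline.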
Bile acid receptor (Homo sapiens), sequence (Q96RI1 whole entry, looked up): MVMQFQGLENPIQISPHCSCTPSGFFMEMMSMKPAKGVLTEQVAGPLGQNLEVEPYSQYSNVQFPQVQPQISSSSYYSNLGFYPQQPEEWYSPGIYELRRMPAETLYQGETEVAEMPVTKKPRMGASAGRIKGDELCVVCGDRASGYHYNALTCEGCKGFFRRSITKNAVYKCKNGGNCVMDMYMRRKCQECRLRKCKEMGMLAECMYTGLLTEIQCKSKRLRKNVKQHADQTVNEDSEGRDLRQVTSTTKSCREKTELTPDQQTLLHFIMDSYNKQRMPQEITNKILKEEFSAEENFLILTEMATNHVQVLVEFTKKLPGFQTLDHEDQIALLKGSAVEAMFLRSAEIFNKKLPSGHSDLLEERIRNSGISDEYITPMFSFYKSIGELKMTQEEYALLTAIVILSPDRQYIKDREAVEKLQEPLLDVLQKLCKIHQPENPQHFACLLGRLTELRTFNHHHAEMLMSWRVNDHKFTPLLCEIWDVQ

Experiment [3] is described as follows: ATG_GRE_CIS: Attagene CIS-FACTORIAL HepG2 Assay for human Glucocorticoid Response Elements (GRE) (AID 2282947). Particulars: HepG2 GRE cis-reporter, Attagene multiplex mRNA; actives raise or lower the signal. Summed up: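 Multiplexed cis-reporter mRNA induction, HepG2, 24 h post-dose. RT-PCR, FAM-labelled, HpaI-digested amplicons by CE. Bidirectional fit vs DMSO.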

Experiment [4] can be described thus: ATG_ISRE_CIS: Attagene CIS-FACTORIAL HepG2 Assay for human Interferon Regulatory Factor 1 (IRF1) binding to an Interferon-Stimulated Response Element (ISRE) (AID 2282948). The conditions noted are these: HepG2 ISRE cis-reporter (Attagene), mRNA transcription readout; actives raise or lower the signal. Summed up:
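Multiplexed mRNA reporter readout in human liver HepG2 cells: cis-element-driven reporters transfected, compound added for 24 h, transcripts amplified, fluorescently labelled and sized by capillary electrophoresis; curve fitting bidirectional against DMSO.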

Experiment [5] is described as follows: ATG_M_32_CIS: Attagene CIS-FACTORIAL HepG2 Assay for M32 Transcription Factor (Internal Marker) (AID 2282949).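 Note: background control marker of the multiplexed CIS panel rather than a real target.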 The conditions noted are these: HepG2 Attagene cis-factorial M32 reporter, mRNA; actives raise or lower the signal. In outline:
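Using DMSO as baseline, bidirectional curve fits were applied to reporter mRNA signals. These came from transiently transfected HepG2 cells exposed for 24 h, with RNA analysed by RT-PCR, FAM primer extension, HpaI digestion and CE.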

Experiment [6] can be described thus: ATG_M_06_CIS: Attagene CIS-FACTORIAL HepG2 Assay for M06 Transcription Factor (Internal Marker) (AID 2282950). The conditions noted are these: HepG2 Attagene CIS-FACTORIAL M06 internal marker reporter; actives raise or lower the signal. Summed up: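 Read-out is fluorescence of labelled reporter cDNA fragments resolved by capillary electrophoresis after RT-PCR. Cells: HepG2 carrying transfected cis-promoter reporter units, treated 24 h. Gain or loss of signal fitted relative to DMSO.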

Experiment [7] has as its target Hypoxia-inducible factor 1-alpha (Homo sapiens) (UniProt Q16665). Put plainly: ATG_HIF1a_CIS: Attagene CIS-FACTORIAL HepG2 Assay for human Hypoxia Inducible Factor 1 (HIF1A) (AID 2282951). The conditions noted are these: HepG2 Attagene cis-factorial HIF1a reporter transcription; actives raise or lower the signal. In outline: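 Dosed 24 h, transfected HepG2 cells yielded total RNA whose reporter transcripts were RT-PCR-amplified and sized by capillary electrophoresis using fluorescent labelling; DMSO defined baseline, with gain and loss of signal both fitted.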

Experiment [8] deals with Hepatocyte nuclear factor 6 (Homo sapiens) (UniProt Q9UBC0). In words: ATG_HNF6_CIS: Attagene CIS-FACTORIAL HepG2 Assay for human Hepatocyte Nuclear Factor 6 (HNF6) (AID 2282952). The conditions noted are these: HepG2 Attagene cis-factorial HNF6 reporter transcription; actives raise or lower the signal. In outline:
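First, HepG2 cells were transfected with the multiplexed cis reporter library and dosed with chemical for 24 h. Next, RNA was reverse-transcribed, PCR-amplified and fluorescently labelled. Finally, HpaI-digested fragments were read by capillary electrophoresis.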

In experiment [9] the target is Heat shock factor protein 1 (Homo sapiens) (UniProt Q00613). In words: ATG_HSE_CIS: Attagene CIS-FACTORIAL HepG2 Assay for human Heat Shock Transcription Factor 1 (HSE) (AID 2282953). Particulars: HepG2 HSE cis-reporter, Attagene RNA transcription; actives raise or lower the signal. Summed up:
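HepG2, transient MRTU transfection, cis-promoter reporters (endogenous TF activity). 24 h compound. RNA → oligo(dT) RT → PCR → 6-FAM primer extension → HpaI cut → CE. Bidirectional fit vs DMSO.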

Experiment [10] is described as follows: ATG_MRE_CIS: Attagene CIS-FACTORIAL HepG2 Assay for human Metal Responsive Element (MRE) (AID 2282954). Particulars: HepG2 MRE cis-reporter transcription, Attagene multiplex; actives raise or lower the signal. Summed up:
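Multiplexed cis-reporter assay in human HepG2 liver cells, 24 h incubation with test chemical. Reporter transcripts measured by RT-PCR and capillary electrophoresis; values from bidirectional curve fitting versus DMSO.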

Hepatocyte nuclear factor 6 (Homo sapiens), sequence (Q9UBC0 whole entry, looked up, the tested form may be a part): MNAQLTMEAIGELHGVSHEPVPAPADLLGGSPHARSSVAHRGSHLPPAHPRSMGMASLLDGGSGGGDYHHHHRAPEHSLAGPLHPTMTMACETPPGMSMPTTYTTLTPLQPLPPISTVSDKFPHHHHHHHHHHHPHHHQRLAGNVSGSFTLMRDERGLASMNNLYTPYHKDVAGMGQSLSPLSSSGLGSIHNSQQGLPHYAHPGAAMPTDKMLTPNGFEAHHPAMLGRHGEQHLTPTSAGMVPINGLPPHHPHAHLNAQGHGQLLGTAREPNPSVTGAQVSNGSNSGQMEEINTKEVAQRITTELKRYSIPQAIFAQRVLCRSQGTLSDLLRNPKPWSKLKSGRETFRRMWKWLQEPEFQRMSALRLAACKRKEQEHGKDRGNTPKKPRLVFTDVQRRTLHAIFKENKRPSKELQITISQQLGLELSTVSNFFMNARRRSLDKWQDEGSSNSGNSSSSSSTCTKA
Hypoxia-inducible factor 1-alpha (Homo sapiens), sequence (Q16665 whole entry, looked up): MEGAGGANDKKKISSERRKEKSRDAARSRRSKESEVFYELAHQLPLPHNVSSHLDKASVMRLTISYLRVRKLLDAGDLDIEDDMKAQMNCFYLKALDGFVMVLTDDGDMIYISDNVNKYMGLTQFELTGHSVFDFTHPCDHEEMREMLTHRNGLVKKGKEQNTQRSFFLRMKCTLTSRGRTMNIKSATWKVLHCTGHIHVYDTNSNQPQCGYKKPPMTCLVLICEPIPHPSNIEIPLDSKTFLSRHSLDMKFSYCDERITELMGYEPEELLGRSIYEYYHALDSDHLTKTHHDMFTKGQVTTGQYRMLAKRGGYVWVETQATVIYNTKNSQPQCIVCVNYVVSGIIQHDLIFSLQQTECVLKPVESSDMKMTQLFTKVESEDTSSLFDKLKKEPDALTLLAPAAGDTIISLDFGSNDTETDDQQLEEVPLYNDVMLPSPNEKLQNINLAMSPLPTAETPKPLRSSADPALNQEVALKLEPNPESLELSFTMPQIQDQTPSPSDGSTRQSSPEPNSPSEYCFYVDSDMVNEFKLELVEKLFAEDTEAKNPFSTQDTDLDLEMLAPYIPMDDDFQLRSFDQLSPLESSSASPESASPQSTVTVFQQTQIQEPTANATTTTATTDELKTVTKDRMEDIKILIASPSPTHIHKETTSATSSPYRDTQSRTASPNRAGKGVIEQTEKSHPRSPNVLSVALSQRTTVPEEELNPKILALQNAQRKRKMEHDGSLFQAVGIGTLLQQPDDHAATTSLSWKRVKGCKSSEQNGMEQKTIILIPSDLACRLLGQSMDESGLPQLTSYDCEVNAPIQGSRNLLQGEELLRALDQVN
Heat shock factor protein 1 (Homo sapiens), sequence (Q00613 whole entry, looked up): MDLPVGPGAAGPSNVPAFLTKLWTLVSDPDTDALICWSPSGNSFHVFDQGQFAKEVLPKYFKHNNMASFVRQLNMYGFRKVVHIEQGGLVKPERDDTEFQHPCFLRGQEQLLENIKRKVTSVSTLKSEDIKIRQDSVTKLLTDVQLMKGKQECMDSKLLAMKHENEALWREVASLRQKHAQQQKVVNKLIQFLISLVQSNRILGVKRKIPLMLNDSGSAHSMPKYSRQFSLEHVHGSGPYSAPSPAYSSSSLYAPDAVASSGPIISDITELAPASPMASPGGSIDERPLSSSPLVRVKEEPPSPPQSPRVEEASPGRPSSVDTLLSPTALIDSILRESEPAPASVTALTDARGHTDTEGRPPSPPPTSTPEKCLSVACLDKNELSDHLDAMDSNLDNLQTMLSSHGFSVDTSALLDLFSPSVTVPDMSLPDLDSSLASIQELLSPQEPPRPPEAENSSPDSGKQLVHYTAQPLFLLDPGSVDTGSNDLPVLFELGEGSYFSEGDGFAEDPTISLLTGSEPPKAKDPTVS

Turning to `NC(=O)C(F)(F)C(F)(F)C(F)(F)C(F)(F)C(F)(F)C(F)(F)C(F)(F)F`, the call in experiment [1], in experiment [2], in experiment [3], in experiment [4], in experiment [5] and in [6] was inactive. The outcome in experiment [7], in [8], in [9] and in [10] was inactive.
Regarding `CCc1cc(Cc2cc(CC)c(N)c(CC)c2)cc(CC)c1N`, the AC50 in experiment [1] is 60.5 µM (active); in [8] it was 56.6 µM (active); in experiment [9], 60 µM (active); in [10], 26.1 µM (active). The call in [2], in experiment [3], in experiment [4], in experiment [5], in experiment [6] and in experiment [7] was inactive.
`O=c1cccc[nH]1`: the compound was classed as inactive in [1], in experiment [2], in [3], in experiment [4], in experiment [5] and in [6]. Also, the result in [7], in experiment [8], in [9] and in experiment [10] was inactive.
Consider `CCCCCCCCn1sc(Cl)c(Cl)c1=O`, for which the AC50 in experiment [1] is 11.1 µM (active); in experiment [3] it was 18.6 µM (active); in experiment [5], 15.9 µM (active); in [7], 16.3 µM (active); in [9], 11.1 µM (active). For the same compound, the outcome in experiment [2], in [4], in experiment [6], in experiment [8] and in experiment [10] was inactive.
With `C=CC(=O)OCC(F)(F)C(F)(F)C(F)(F)C(F)(F)C(F)(F)C(F)(F)C(F)(F)C(F)F`, the compound was classed as inactive in experiment [1], in experiment [2], in experiment [3], in experiment [5], in experiment [6] and in experiment [7]. Besides, the outcome in [8] was inactive. The results for the AC50 in experiment [4], in experiment [9] and in experiment [10] were 150 µM (active), 218 µM (active) and 231 µM (active), respectively.
Consider `CC(C)Nc1ccc(NC(C)C)c2c1C(=O)c1ccccc1C2=O`, for which the compound was called inactive in experiment [1], in experiment [2], in experiment [3], in experiment [4], in experiment [5] and in experiment [6]. The call in experiment [7], in experiment [8], in experiment [9] and in [10] was inactive.
On to `CCCCCCCCCCCCC[N+](C)(C)Cc1ccccc1`, for which the compound was classed as inactive in experiment [1], in experiment [2], in experiment [3], in experiment [4], in experiment [5] and in experiment [6]. In addition, the call in experiment [7], in experiment [8], in [9] and in experiment [10] was inactive.
As for `COC(F)(C(F)F)C(F)(F)F` (stereo not given), the call in experiment [1], in experiment [2], in [3], in experiment [4], in experiment [5] and in experiment [6] was inactive. The call in [7], in experiment [8], in experiment [9] and in experiment [10] was inactive.
Consider `OCC(O)CC(F)(F)C(F)(F)C(F)(F)C(F)(F)C(F)(F)C(F)(F)C(F)(F)C(F)(F)F` (stereo not given), for which the compound was classed as inactive in [1], in [2], in experiment [3], in experiment [4], in [5] and in [6]. For the same compound, the call in experiment [7], in [8], in experiment [9] and in experiment [10] was inactive.
With `CCN(CC)c1ccc(N=Nc2ccccc2)cc1`, the compound was called inactive in [1], in experiment [2], in [3], in experiment [4], in experiment [5] and in experiment [6]. In addition, the call in experiment [7] and in experiment [8] was inactive. The AC50 is 144 µM (active) in experiment [9] and 7.22 µM (active) in experiment [10].
`CC(C)C(=O)OCc1ccccc1`: the result in experiment [1], in [2], in [3], in experiment [4], in experiment [5] and in experiment [6] was inactive. The result in [7], in experiment [8], in experiment [9] and in [10] was inactive.
Consider `CC(C)(C)c1cc(CCC(=O)OCC(COC(=O)CCc2cc(C(C)(C)C)c(O)c(C(C)(C)C)c2)(COC(=O)CCc2cc(C(C)(C)C)c(O)c(C(C)(C)C)c2)COC(=O)CCc2cc(C(C)(C)C)c(O)c(C(C)(C)C)c2)cc(C(C)(C)C)c1O`, for which the call in [1], in [2], in [3], in [4], in experiment [5] and in experiment [6] was inactive. Also, the result in experiment [7], in experiment [8], in experiment [9] and in experiment [10] was inactive.
On to `NCC(F)(F)C(F)(F)C(F)(F)C(F)(F)C(F)(F)C(F)(F)F`, for which the call in [1], in [2], in experiment [3], in [4], in [5] and in [6] was inactive. Also, the result in [7], in experiment [8], in [9] and in [10] was inactive.
On to `O=C(O)C(F)(F)C(F)(F)C(F)(F)OC(F)(F)F`, for which the compound was called inactive in [1], in experiment [2], in experiment [3], in experiment [4], in experiment [5] and in [6]. In addition, the compound was classed as inactive in experiment [7], in experiment [8], in experiment [9] and in [10].
For the compound `O=C(O)CCC(F)(F)C(F)(F)C(F)(F)C(F)(F)C(F)(F)C(F)(F)C(F)(F)F`, the result in experiment [1], in experiment [2], in experiment [3], in experiment [5], in experiment [6] and in experiment [7] was inactive. In addition, the call in experiment [8], in [9] and in [10] was inactive. Also, the AC50 in [4] is 150 µM (active).
For `O=S(=O)(Cl)C(F)(F)C(F)(F)C(F)(F)C(F)(F)C(F)(F)C(F)(F)C(F)(F)C(F)(F)F`, the result in [1], in [2], in experiment [3], in [4], in [5] and in experiment [6] was inactive. Besides, the compound was called inactive in [7], in experiment [8], in experiment [9] and in [10].
On to `OCCC(O)CO` (stereo not given), for which the outcome in experiment [1], in experiment [2], in [3], in experiment [4], in experiment [5] and in [6] was inactive. Moreover, the compound was called inactive in experiment [7], in [8], in experiment [9] and in [10].
As for `CC1=CCC(=O)O1`, the compound was classed as inactive in experiment [1], in experiment [2], in experiment [3], in [4], in experiment [5] and in experiment [6]. Moreover, the result in experiment [7], in experiment [8], in [9] and in experiment [10] was inactive.
With `Nc1c(Br)cc([N+](=O)[O-])cc1Br`, the compound was classed as inactive in experiment [1], in experiment [2], in [3], in [4], in [5] and in [6]. Also, the outcome in experiment [7], in [8], in experiment [9] and in experiment [10] was inactive.
With `Cc1ccc([N+](=O)[O-])c(C)c1`, the call in experiment [1], in experiment [2], in experiment [3], in experiment [4], in experiment [5] and in experiment [6] was inactive. In addition, the call in [7], in [8], in [9] and in [10] was inactive.
As to `CCn1c2ccccc2c2ccccc21`, the compound was classed as inactive in experiment [1], in [2], in experiment [3], in experiment [4], in [5] and in experiment [6]. For the same compound, the result in [7], in [8] and in [9] was inactive. The AC50 in experiment [10] is 73.9 µM (active).
`CCOC(=O)CCC(C)=O`: the result in [1], in experiment [2], in experiment [3], in experiment [4], in experiment [5] and in experiment [6] was inactive. In addition, the result in experiment [7], in [8], in experiment [9] and in experiment [10] was inactive.
`O=C1c2c(O)ccc(Nc3ccc(CCO)cc3)c2C(=O)c2c([N+](=O)[O-])ccc(O)c21`: the result in experiment [1], in experiment [2], in [3], in experiment [4], in experiment [5] and in experiment [6] was inactive. The compound was called inactive in experiment [7], in experiment [8], in experiment [9] and in experiment [10].
`OCCCC(F)(F)C(F)(F)C(F)(F)C(F)(F)C(F)(F)C(F)(F)C(F)(F)C(F)(F)F`: the result in experiment [1], in [2], in experiment [3], in experiment [5], in experiment [6] and in experiment [7] was inactive. Also, the result in [8], in experiment [9] and in experiment [10] was inactive. In addition, the AC50 in experiment [4] was 50 µM (active).

As usually defined, the AC50 is the concentration giving half of the maximal activity seen.

The record behind these values is PubChem BioAssay (EPA / NIEHS).
